Screening data (PubChem)
Only some compounds are listed: those with a hit (about 11% of all), similar ones and a draw of the others.
3T3 cytotox = Cytotoxic Profiling in NIH 3T3 Cell Line of Diverse Libraries Using Quantitative High-Throughput Screening; NIH 3T3 viability, CellTiter-Glo ATP luminescence, 48-72 h; Potency, µM (top dose mostly 96.7 µM), actives largely listed as inhibitors; hit rate 4.3% among 94,000; AID 1345082, 2018; active = well fitted curve in the direction sought with a large enough effect; inconclusive = small, poorly fitted or top-dose-only effect, or another doubt; inactive = no such curve, though single readings can be large; an effect the other way counts as inactive or inconclusive; note: nearly all actives have a fitted effect of over 55% in size
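ATP-dependent luminescence (CellTiter-Glo) served as the viability signal for NIH 3T3 cells treated with compound for 48 or 72 hr at 37 °C.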
FLuc inh = Firefly luciferase inhibition profiling of diverse chemical library using quantitative high-throughput screening. Potency, µM (series often up to 115 µM), usual class: inhibitors. hit rate 2.5% among 76,000. purified P. pyralis luciferase, luminescence, biochemical; active = well fitted curve in the direction sought with a large enough effect; inconclusive = small, poorly fitted or top-dose-only effect, or another doubt; inactive = no such curve, though single readings can be large; an effect the other way counts as inactive or inconclusive; note: nearly all actives have a fitted effect of over 65% in size
Target sequence (P08659 whole entry, looked up): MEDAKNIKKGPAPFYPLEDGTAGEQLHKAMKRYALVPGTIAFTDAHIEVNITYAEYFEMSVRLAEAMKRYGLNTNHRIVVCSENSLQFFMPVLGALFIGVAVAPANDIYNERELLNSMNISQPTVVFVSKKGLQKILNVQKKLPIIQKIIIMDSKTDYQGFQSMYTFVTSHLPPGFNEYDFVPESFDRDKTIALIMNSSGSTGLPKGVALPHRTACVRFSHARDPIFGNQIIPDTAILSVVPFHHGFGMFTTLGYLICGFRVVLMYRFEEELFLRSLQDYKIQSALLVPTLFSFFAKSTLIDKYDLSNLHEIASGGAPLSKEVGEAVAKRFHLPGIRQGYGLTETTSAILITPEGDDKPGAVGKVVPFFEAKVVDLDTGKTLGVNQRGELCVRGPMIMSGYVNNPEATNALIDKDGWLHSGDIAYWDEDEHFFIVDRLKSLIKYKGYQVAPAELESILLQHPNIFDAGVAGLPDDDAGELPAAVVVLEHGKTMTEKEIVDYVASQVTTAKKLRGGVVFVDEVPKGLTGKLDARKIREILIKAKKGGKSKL
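Cell-free enzyme assay, 10nM P. pyralis luciferase, luciferin and ATP each at 10uM. Inhibition profiled over a 6-point titration, read as luminescence.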
hNpr1 antagonist = Natriuretic polypeptide receptor (hNpr1) antagonism - Primary qHTS | Atrial natriuretic peptide receptor 1 (Homo sapiens), P16066 | HEK293 hNpr1 GloSensor cGMP, ANP-stimulated luminescence | Potency, µM (titrated, usually from 46.3 µM), most hits filed as inhibitors | hit rate 1.6% among 76,000 | AID 1347048, 2019; note: nearly all actives have a fitted effect of over 60% in size
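Compound pre-incubated 30 min at room temperature on GloSensor-loaded HEK293 cells stably carrying hNpr1 and the pGS-40F cGMP biosensor. Stimulation uses hNppA at 0.1 nM final; luminescence is taken at baseline and 20 min post-agonist.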
HEK cytotox = Cytotoxic Profiling in HEK 293 Cell Line of Diverse Libraries Using Quantitative High-Throughput Screening; HEK 293 viability, ATP luminescence (CellTiter-Glo), 48-72 h; Potency, µM (highest dose often 115 µM), actives largely listed as inhibitors; hit rate 6.6% among 94,000; active = well fitted curve in the direction sought with a large enough effect; inconclusive = small, poorly fitted or top-dose-only effect, or another doubt; inactive = no such curve, though single readings can be large; an effect the other way counts as inactive or inconclusive; note: nearly all actives have a fitted effect of over 60% in size
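250 HEK 293 cells/well; compound by pintool; incubated 48 or 72 hr at 37 degree Celsius; CellTiter-Glo added, 10 min RT, luminescence imaged.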
Npr1 antag conf = Natriuretic polypeptide receptor (hNpr1) antagonism - Confirmation; shares compounds with hNpr1 antagonist; HEK293 hNpr1 cGMP GloSensor luminescence, ANP-stimulated; Potency, µM (doses to about 57.6 µM), most hits filed as inhibitors; hit rate 76% among 1,400; note: nearly all actives have a fitted effect of over 70% in size
Npr2 selectivity = Natriuretic polypeptide receptor (hNpr2) antagonism - Subtype selectivity assay; Potency, µM (series often up to 57.6 µM), actives largely listed as inhibitors; hit rate 67% among 1,400; HEK293 hNpr2 GloSensor cGMP luminescence, CNP-stimulated; shares compounds with hNpr1 antagonist; note: nearly all actives have a fitted effect of over 70% in size
FLuc inh counter = Natriuretic polypeptide receptor (hNpr1) antagonism - Confirmation firefly luciferase (FLuc) inhibition counterscreen | hit rate 0.7% among 1,400 | Potency, µM (series often up to 57.6 µM), usual class: inhibitors | purified FLuc enzyme, luminescence, Km substrate | shares compounds with hNpr1 antagonist | AID 1347047, 2019; active = well fitted curve in the direction sought with a large enough effect; inconclusive = small, poorly fitted or top-dose-only effect, or another doubt; inactive = no such curve, though single readings can be large; an effect the other way counts as inactive or inconclusive
GloSensor cGMP = Natriuretic polypeptide receptor (hNpr1) antagonism - Counterscreen GloSensor control cell line; shares compounds with hNpr1 antagonist; HEK293 GloSensor cGMP, SNP-stimulated, luminescence; Potency, µM (titrated, usually from 57.6 µM), usual class: inhibitors; hit rate 69% among 1,400; AID 1347051, 2019; note: nearly all actives have a fitted effect of over 70% in size
Large screens that a line does not name were inactive (follow-up assays come after a bar, where shown). Unless noted, calls come from the whole dose curve.

COCCCn1c(C)cnc1CC1CCN(S(=O)(=O)c2cccs2)CC1	none (no result: FLuc inh, hNpr1 antagonist)
NC(=O)Cc1c[nH]c2ncc(-c3ccccc3C(F)(F)F)cc12	hNpr1 antagonist inconclusive, HEK cytotox inconclusive | Npr1 antag conf 31.4µM | Npr2 selectivity inconclusive | FLuc inh counter inactive | GloSensor cGMP 35.3µM
CC(=O)NCCC1CCCCN1Cc1nc(C2(c3ccc(C)cc3)CCCC2)no1 (stereo unspecified)	HEK cytotox inconclusive
Cc1noc(C)c1-c1cc2c(cc(-c3ccccc3)n2C)c(N(C)C)n1	3T3 cytotox inconclusive, HEK cytotox inconclusive
COc1ccc(-c2noc(CC3CCN(C(=O)Cc4cccc(C)c4)CC3)n2)cc1	3T3 cytotox inconclusive, hNpr1 antagonist 13µM, HEK cytotox 40µM | Npr1 antag conf 22µM | Npr2 selectivity 19µM | FLuc inh counter inactive | GloSensor cGMP 17µM
CC1=C(C(=O)Nc2ccccc2)C(c2cccc(C)c2)N2C(CC(=O)NC3CC3)=CSC2=N1 (stereo unspecified)	3T3 cytotox inconclusive, hNpr1 antagonist inconclusive, HEK cytotox inconclusive | Npr1 antag conf inconclusive | Npr2 selectivity inconclusive | FLuc inh counter inactive | GloSensor cGMP inconclusive
CCCCc1cc(C[C@H]2CNCC[C@H]2CC(=O)NC2CCCCC2)no1	3T3 cytotox inconclusive, HEK cytotox inconclusive
Cc1cc(C)c([S+](=O)([O-])c2nnn3c2nc(N2CCCCC2)c2ccccc23)c(C)c1	none (no result: FLuc inh, hNpr1 antagonist)
Nc1ncccc1CN1CCc2ncc(C(=O)NCc3ccccc3)n2CC1	3T3 cytotox inconclusive, hNpr1 antagonist inconclusive, HEK cytotox inconclusive
COc1ccccc1CCC(=O)N1CCN(C(=O)c2nnn3c2COC(c2ccccc2)C3)CC1 (stereo unspecified)	none
Cc1nc(C2CC(O)C2)cc(N2CCN(c3nc4ccccc4s3)CC2)n1 (stereo unspecified)	3T3 cytotox inconclusive, hNpr1 antagonist 7.1µM, HEK cytotox inconclusive | Npr1 antag conf 9.7µM | Npr2 selectivity 11µM | FLuc inh counter inactive | GloSensor cGMP 8.6µM
Cc1cc(Cl)ccc1-c1ccc(C=O)cc1	3T3 cytotox inconclusive (no result: FLuc inh, hNpr1 antagonist)
CCCN1C(=O)Cc2ccccc2C1C(=O)NCc1cc(OC)ccc1OC (stereo unspecified)	HEK cytotox inconclusive | Npr1 antag conf inconclusive | Npr2 selectivity inconclusive | FLuc inh counter inactive | GloSensor cGMP inactive
O=C(NC1CCCC1)C1Cn2cccc2C(=O)N1Cc1cccnc1 (stereo unspecified)	none
CCOc1ccc(CC(=O)N2CCC(Cc3nc(-c4ccc(OC)cc4)no3)CC2)cc1OCC	3T3 cytotox inconclusive, hNpr1 antagonist 16µM, HEK cytotox inconclusive | Npr1 antag conf 27µM | Npr2 selectivity 22µM | FLuc inh counter inactive | GloSensor cGMP 24µM
COCc1ccc2c(c1)c(OC(C)(C)C(=O)NCCN1CCOCC1)nn2CCC(C)C	3T3 cytotox inconclusive
CC(C)CNC(=O)C1CCc2sc(C(=O)N3CCCCC3)cc2C1 (stereo unspecified)	none
CC(C)NC(=O)NC1CCCN(Cc2ccc(-c3cncnc3)cc2)C1 (stereo unspecified)	none (no result: FLuc inh, hNpr1 antagonist)
CC(C)(Oc1nn(CCOc2ccccc2)c2ccccc12)C(=O)Nc1cccnc1	3T3 cytotox inconclusive, HEK cytotox inconclusive
O=C(c1ccc(F)cc1)N1CCCC(n2cc(-c3nc(-c4ccccc4)no3)nn2)C1 (stereo unspecified)	3T3 cytotox inconclusive, FLuc inh inconclusive, hNpr1 antagonist inconclusive, HEK cytotox inconclusive | Npr1 antag conf 24µM | Npr2 selectivity 24µM | FLuc inh counter inconclusive | GloSensor cGMP 24µM
O=Cc1ccccc1-c1cccc(O)c1	3T3 cytotox inconclusive, HEK cytotox inconclusive (no result: FLuc inh, hNpr1 antagonist) | Npr1 antag conf inconclusive | Npr2 selectivity 50µM | FLuc inh counter inconclusive | GloSensor cGMP inconclusive
COc1ccccc1-c1ccc(C(=O)N2CCC(C(=O)NCC3CC3)CC2)cc1	HEK cytotox inconclusive (no result: FLuc inh, hNpr1 antagonist)
COc1ccc(C(=O)N2CCC3(C2)C(=O)N(Cc2ccccc2)c2ccccc23)cc1 (stereo unspecified)	3T3 cytotox inconclusive, hNpr1 antagonist 5µM, HEK cytotox inconclusive | Npr1 antag conf 17µM | Npr2 selectivity 17µM | FLuc inh counter inactive | GloSensor cGMP 11µM
CC(=O)c1cccc(NC(=O)O[C@@H]2CO[C@H]3[C@@H]2OC[C@@H]3NC(=S)Nc2cccc3ccccc23)c1	3T3 cytotox inconclusive, hNpr1 antagonist 8.9µM, HEK cytotox inconclusive | Npr1 antag conf 12µM | Npr2 selectivity 17µM | FLuc inh counter inactive | GloSensor cGMP 14µM
COc1cc(Cl)ccc1C(=O)N1CCN(c2cc(-c3cccs3)[nH]n2)CC1	3T3 cytotox inconclusive, hNpr1 antagonist 11µM, HEK cytotox 25µM | Npr1 antag conf 19µM | Npr2 selectivity 19µM | FLuc inh counter inactive | GloSensor cGMP 17µM
CCOc1ccc(C(=O)N2CCCN(c3cc(-c4ccc(F)cc4)[nH]n3)CC2)cc1	3T3 cytotox inconclusive, hNpr1 antagonist 22µM, HEK cytotox 32µM | Npr1 antag conf 27µM | Npr2 selectivity inconclusive | FLuc inh counter inactive | GloSensor cGMP 22µM
O=C1CC2(CCN(C(=O)C3CCCN(C(=O)C4CCCC4)C3)CC2)Oc2ccccc2N1 (stereo unspecified)	none (no result: FLuc inh, hNpr1 antagonist)
Cc1ncc(CN2CCCC2C(=O)Nc2ccc(-c3cccc(F)c3)cc2)[nH]1 (stereo unspecified)	3T3 cytotox inconclusive, HEK cytotox inconclusive
O=C(NC1CCCCC1)c1nc2sccn2c1-c1cccc(C(F)(F)F)c1	HEK cytotox inconclusive (no result: FLuc inh, hNpr1 antagonist)
O=C(Nc1cccc(Cl)c1)C1CCN(c2cc(C(F)(F)F)ncn2)CC1	3T3 cytotox inconclusive, hNpr1 antagonist inconclusive, HEK cytotox inconclusive | Npr1 antag conf 24.3µM | Npr2 selectivity inconclusive | FLuc inh counter inactive | GloSensor cGMP inconclusive
